The nature of experiment [1]: qHTS assay to identify small molecule agonists of the constitutive androstane receptor (CAR) signaling pathway - cell viability counter screen (AID 1224836). Further: nearly all actives have a fitted effect of over 45% in size. Further: potency means the concentration at half of the fitted maximal effect. The procedure, abridged: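 Viability read-out: CellTiter-Fluor fluorescence after 23 h compound exposure at 37 C/5% CO2 in double-stable HepG2-CYP2B6-hCAR cells, with PK11195 present at 0.75 uM final; compounds tested in 15-point titration.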

The nature of experiment [2]: qHTS assay to identify small molecule antagonists of the constitutive androstane receptor (CAR) signaling pathway - cell viability counter screen (AID 1224837). Further: nearly all actives have a fitted effect of over 45% in size. Further: potency means the concentration at half of the fitted maximal effect. In outline:
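Using CellTiter-Fluor, viability is scored in HepG2 cells stably carrying hCAR and a 2.2kb CYP2B6 reporter after 23 hr compound exposure across 15 concentrations, with CITCO present at 50 nM.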

In experiment [3] the target is Nuclear receptor subfamily 1 group I member 3 (Homo sapiens) (UniProt Q14994). The experiment in a line: qHTS assay to identify small molecule antagonists of the constitutive androstane receptor (CAR) signaling pathway (AID 1224838).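 Further: HepG2 cells stably expressing hCAR with CYP2B6 luciferase reporter stimulated by CITCO; nearly all actives have a fitted effect of over 40% in size.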 Further: potency means the concentration at half of the fitted maximal effect. In outline: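 Reporter luminescence was quantified after 24 h exposure of hCAR/CYP2B6-2.2kb double-stable HepG2 cells to compounds at 15 concentrations in the presence of 50 nM CITCO final.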
Chain of Nuclear receptor subfamily 1 group I member 3 (Homo sapiens) (Q14994 whole entry, looked up): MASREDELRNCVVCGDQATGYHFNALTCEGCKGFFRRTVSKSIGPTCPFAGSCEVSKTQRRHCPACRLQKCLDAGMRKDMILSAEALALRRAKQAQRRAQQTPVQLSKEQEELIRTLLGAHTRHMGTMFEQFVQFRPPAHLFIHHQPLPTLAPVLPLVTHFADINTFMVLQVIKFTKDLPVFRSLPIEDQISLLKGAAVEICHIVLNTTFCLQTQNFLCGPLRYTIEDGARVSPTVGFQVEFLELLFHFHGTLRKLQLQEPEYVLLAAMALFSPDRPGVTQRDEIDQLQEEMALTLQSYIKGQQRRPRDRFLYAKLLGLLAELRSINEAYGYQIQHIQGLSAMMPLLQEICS

The target is the same in experiment [4]. The experiment in a line: qHTS assay to identify small molecule agonists of the constitutive androstane receptor (CAR) signaling pathway (AID 1224839). Further: nearly all actives have a fitted effect of over 15% in size. Further: potency means the concentration at half of the fitted maximal effect.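 On activation: HepG2 cells stably carrying human CAR and a CYP2B6 luciferase reporter.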 In outline:
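Luminescence read-out (ONE-Glo, 30 min, room temperature) from double-stable HepG2-CYP2B6-hCAR cells exposed 24 h to 15-point compound series in presence of 0.75 uM PK11195 final.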

A short description of experiment [5]: qHTS assay to identify small molecule antagonists of the estrogen related receptor signaling pathway with the pleiotropic PPARgamma coactivator (PGC) from Tox21 10K library - cell viability counter screen (AID 1224840; active means well fitted cell-killing curve with a large enough effect in the repeat runs, not every such curve was filed as active; further: nearly all actives have a fitted effect of over 40% in size; further: potency means the concentration at half of the fitted maximal effect). In outline:
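Here the PGC/ERR cells serve as a cytotoxicity control: they are exposed to compounds for 17.5 hours at 37 C, and live-cell signal is quantified using CellTiter-Fluor fluorescence.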

A short description of experiment [6]: qHTS assay to identify small molecule antagonists of the estrogen related receptor signaling pathway with the pleiotropic PPARgamma coactivator (PGC) from Tox21 10K library (AID 1224841; call rule not given here; further: actives are mostly falling curves and most rising ones were filed inactive; nearly all actives have a fitted effect of over 50% in size). The procedure, abridged:
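Each well held 2,000 PGC/ERR cells, pre-incubated six hours (37 C, 5% CO2). Test substances in DMSO were added by pin tool and left for 18 h at 37 C before luciferase detection by One-Glo.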

Experiment [7] can be described thus: qHTS assay to identify small molecule agonists of the estrogen related receptor signaling pathway with the pleiotropic PPARgamma coactivator (PGC) from Tox21 10K library (AID 1224842). Further: nearly all actives have a fitted effect of over 15% in size. In outline:
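PGC/ERR reporter cell line, 2,000 cells per well, incubated 6 h at 37 C before 23 nL compound in DMSO was added. After 18 h at 37 C, One-Glo luminescence read following 30 min at room temperature.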

The target in experiment [8] is Thyrotropin receptor (Homo sapiens) (UniProt P16473). The experiment in a line: qHTS assay to identify small molecule agonists of the thyroid stimulating hormone receptor (TSHR) signaling pathway (AID 1224843; calls by dose curve; further: nearly all actives have a fitted effect of over 45% in size). The procedure, abridged: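 Steps: seed 800 TSHR-HEK293 cells per well; add test compound and hold 30 min at ambient temperature; dispense cAMP-d2 then anti-cAMP cryptate; incubate 1 h at ambient; measure fluorescence intensity.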
Chain of Thyrotropin receptor (Homo sapiens) (P16473 whole entry, looked up): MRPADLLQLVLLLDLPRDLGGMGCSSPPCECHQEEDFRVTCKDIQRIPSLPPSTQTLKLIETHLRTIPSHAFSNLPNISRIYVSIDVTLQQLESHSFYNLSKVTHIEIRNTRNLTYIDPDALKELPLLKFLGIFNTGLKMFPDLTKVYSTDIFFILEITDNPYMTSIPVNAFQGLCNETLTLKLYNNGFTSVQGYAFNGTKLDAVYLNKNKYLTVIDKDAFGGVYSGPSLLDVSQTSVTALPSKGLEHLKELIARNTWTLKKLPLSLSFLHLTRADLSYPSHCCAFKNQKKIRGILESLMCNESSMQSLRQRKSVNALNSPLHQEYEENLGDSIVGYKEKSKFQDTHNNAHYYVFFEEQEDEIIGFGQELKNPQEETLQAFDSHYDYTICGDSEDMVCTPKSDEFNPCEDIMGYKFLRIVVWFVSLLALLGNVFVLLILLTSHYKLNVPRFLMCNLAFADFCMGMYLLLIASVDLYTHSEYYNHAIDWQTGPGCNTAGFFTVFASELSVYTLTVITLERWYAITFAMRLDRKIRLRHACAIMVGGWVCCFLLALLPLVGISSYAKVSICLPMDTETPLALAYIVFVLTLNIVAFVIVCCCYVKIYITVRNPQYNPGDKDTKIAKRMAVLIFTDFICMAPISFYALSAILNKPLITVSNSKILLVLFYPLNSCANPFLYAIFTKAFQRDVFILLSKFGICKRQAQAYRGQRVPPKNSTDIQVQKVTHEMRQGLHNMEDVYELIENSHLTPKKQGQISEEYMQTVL

Experiment [9] is described as follows: qHTS assay to identify small molecule agonists of the hypoxia (HIF-1) signaling pathway - cell viability counter screen (AID 1224844; calls by dose curve; further: nearly all actives have a fitted effect of over 50% in size). The procedure, abridged: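 Multiplexed with the HRE beta-lactamase assay, this viability read used CellTiter-Glo luminescence (30 min, RT) on HRE-bla ME-180 cells treated 17 hrs with compounds in 0.5% dialyzed FBS medium.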

A short description of experiment [10]: qHTS assay to identify small molecule agonists of H2AX (AID 1224845; active means well fitted activation curve with a large enough effect in the signal ratio in the repeat runs, not every such curve was filed as active; the % refers to the signal ratio; further: potency means the concentration at half of the fitted maximal effect). The procedure, abridged:
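Wild-type CHO-K1 cells, plated overnight, exposed 3hr at 37C to 15 concentrations (0.76% DMSO final). Lysed, then HTRF anti-pH2AX (S139) cryptate and anti-H2AX-d2 antibodies, 24 hr room temperature; 665/620 nm emission read.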

The nature of experiment [11]: qHTS assay to identify small molecule agonists of H2AX - cell viability counter screen (AID 1224847; calls by dose curve; further: top concentration of the series differs between compounds; nearly all actives have a fitted effect of over 30% in size). In outline:
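CHO-K1 wt, 1000 cells/well, o/n 37C; cpds 15 conc, 3 h 37C, 0.76% DMSO; CellTiter-Glo, 30 min RT, luminescence.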

Experiment [12] in a line: qHTS assay to identify small molecule antagonists of the estrogen related receptor (ERR) signaling pathway from Tox21 library (AID 1224848). Further: nearly all actives have a fitted effect of over 50% in size. Further: potency means the concentration at half of the fitted maximal effect. The procedure, abridged: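 Luminescent reporter read-out (ONE-Glo) from NTP's ERR cell line after 18 h treatment at 37 C with DMSO-dissolved Tox21 compounds; cells pre-plated 6 h beforehand at 2,000 per well.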
Experiment [13] can be described thus: qHTS assay to identify small molecule agonists of the estrogen related receptor (ERR) signaling pathway from Tox21 library (AID 1224849; calls by dose curve; further: nearly all actives have a fitted effect of over 15% in size). The note with it: ERR reporter cell line, ONE-Glo luciferase, 18 h. In outline: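 Six hours post-seeding at 37 C/5% CO2, ERR cells receive DMSO-solubilised compounds; after 18 h at 37 C, ONE-Glo reagent is applied and luminescence recorded.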

The nature of experiment [14]: qHTS RealTime-Glo MT Cell Viability Assay in HepG2 cells - 24 hour (AID 1224867). Further: nearly all actives have a fitted effect of over 50% in size. Further: potency means the concentration at half of the fitted maximal effect. The procedure, abridged:
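Real-time, nonlytic viability: 600 HepG2 cells/well mixed with NanoLuc enzyme plus prosubstrate; 5 h settle, compound (DMSO) added by pintool; luminescence monitored over 40 h at 37 C.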

Experiment [15] in a line: qHTS RealTime-Glo MT Cell Viability Assay in HEK293 cells - 32 hour (AID 1224868). Further: nearly all actives have a fitted effect of over 50% in size. Further: potency means the concentration at half of the fitted maximal effect. The procedure, abridged: (§1)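 Cells + reagent dispensed (600 cells/well, HEK293) → 5 h at 37 C/5% CO2 → 23 nL compound in DMSO pinned → 40 h at 37 C → luminescence read at 0, 8, 16, 24, 32, 40 h.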
A short description of experiment [16]: A CellTox Green Cytotoxicity Assay to monitor cytotoxicity in HEK293 cells - 0 hour (AID 1224869). Further: nearly all actives have a fitted effect of over 50% in size. The procedure, abridged: (§2)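 Seeding of HEK293 cells together with cytotoxicity dye preceded a 5 h incubation at 37 C/5% CO2. Test compounds in DMSO were then added and fluorescence monitored across 40 h.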
The nature of experiment [17]: qHTS RealTime-Glo MT Cell Viability Assay in HepG2 cells - 40 hour (AID 1224870). Further: nearly all actives have a fitted effect of over 50% in size. In outline: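 HepG2 cells (600/well) mixed with RealTime-Glo MT reagent, settled 5 h at 37 C/5% CO2 before compound addition. Nonlytic NanoLuc luminescence from viable-cell prosubstrate reduction read repeatedly during 40 h treatment at 37 C.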
Experiment [18] can be described thus: A CellTox Green Cytotoxicity Assay to monitor cytotoxicity in HEK293 cells - 40 hour (AID 1224871). Further: nearly all actives have a fitted effect of over 45% in size. In outline: as §2
A short description of experiment [19]: qHTS assay to identify small molecule agonists of the hypoxia (HIF-1) signaling pathway (AID 1224846; active means well fitted activation curve with a large enough effect in the signal ratio in the repeat runs, not every such curve was filed as active; the % refers to the signal ratio). In outline: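 Hypoxia-pathway activation was scored as increased beta-lactamase from an HRE-controlled reporter in ME-180 cells; plated at 2,000 cells per well with 0.5% dialyzed FBS, they were exposed 17 hrs to compounds and then given CCF4-AM.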
The nature of experiment [20]: qHTS RealTime-Glo MT Cell Viability Assay in HEK293 cells - 16 hour (AID 1224872). Further: nearly all actives have a fitted effect of over 50% in size. Further: potency means the concentration at half of the fitted maximal effect. The procedure, abridged:
as §1

Structures are written as SMILES. Several values for one entry are separate records, joined by “and”; a condition that tells them apart may be missing. Equal values may be shown once. Values without a mark were called inactive. Inconclusive results are not listed. Activity calls are given as the source filed them. Unless noted, the call rests on the fitted dose curve; in most records, active means well fitted curve in the direction sought with a large enough effect in the repeat runs; inconclusive means weak or mixed curves; inactive means no such curve, though single readings can be large; an effect the other way counts as inactive or inconclusive. Starred links: 1 amine or outer side, 2 acyl side, 3 side chain; linkers in the order of their positions; H or OH if unused. Positions of bridges follow the written chain, without caps; N, C: chain ends. Non-standard residues stand in square brackets, D forms with d. Residues, ends and D or L forms follow the SMILES beside them. Chains are numbered I, II in the order given. Actinocin(9to1) = Cc1c2oc3c(C)ccc(C(=O)[*:1])c3nc-2c(C(=O)[*:2])c(N)c1=O; NMeV = CN[C@H](C(=O)O)C(C)C; Sar = CNCC(=O)O
On the % scale 0 is the no-effect control and ±100 the full control effect.

For `CCn1cc(C(=O)O)c(=O)c2cc(F)c(N3CCNC(C)C3)c(F)c21` (stereo unspecified), the Potency result in experiment [1], in [2], in experiment [3], in [4], in [5] and in experiment [6] was “inactive” throughout. The Potency entry in experiment [7], in experiment [8], in experiment [9], in experiment [10], in experiment [11] and in [12] was “inactive” throughout. The Potency entry in [14], in [15], in experiment [16], in [17] and in experiment [18] was “inactive” in each case. In addition, the activity change, positive = activation in experiment [13] (at 42.5 µM (top of the series)) was 3.97%.

Take `CCN1CCCC1CNC(=O)c1cc(S(=O)(=O)CC)c(N)cc1OC` (stereo unspecified): the Potency result in experiment [1], in experiment [2], in [3], in [4], in [5] and in experiment [6] was “inactive” in each case. In addition, the Potency entry in experiment [7], in [8], in [9], in experiment [10], in experiment [19] and in experiment [11] was “inactive” in each case. Also, the Potency result in [12], in experiment [14], in experiment [15], in [16], in experiment [17] and in [18] was “inactive” each time. Further, the activity change, positive = activation in [13] (at 42.5 µM (top of the series)) was 2.19%.

With `Cc1c2oc3c(C)ccc(C(=O)N[C@@H]4C(=O)N[C@H](C(C)C)C(=O)N5CCC[C@H]5C(=O)N(C)CC(=O)N(C)[C@@H](C(C)C)C(=O)O[C@@H]4C)c3nc-2c(C(=O)N[C@@H]2C(=O)N[C@H](C(C)C)C(=O)N3CCC[C@H]3C(=O)N(C)CC(=O)N(C)[C@@H](C(C)C)C(=O)O[C@@H]2C)c(N)c1=O` (I: T[dV]P[Sar][NMeV] / II: T[dV]P[Sar][NMeV]; ester I:1-I:C, II:1-II:C; linker I:N-II:N via Actinocin(9to1)), the Potency was 13.3 nM (active) in [1]; 7.5 nM (active) and 33.5 nM (active) in experiment [2]; 1 nM (active) in experiment [3]; 266 nM (active) in experiment [5]; 1100 nM (active) in experiment [10]; 8.47 µM (active) and 2.68 µM (active) in experiment [14]. The Potency in [15] was 12 nM (active) and 21.3 nM (active); in experiment [20], 33.7 nM (active) and 120 nM (active). For the same compound, the Potency result in experiment [4], in [9], in [11], in experiment [16] and in experiment [18] was “inactive” throughout.

In the case of `CCC(C)(C)C(=O)O[C@H]1C[C@@H](C)C=C2C=C[C@H](C)[C@H](CC[C@@H]3C[C@@H](O)CC(=O)O3)[C@H]21`, the Potency result in experiment [1], in experiment [2], in experiment [3], in experiment [5], in [8] and in experiment [10] was “inactive” in each case. Also, the Potency entry in experiment [19], in [11], in [16] and in experiment [18] was “inactive” in each case.

As to `Cc1ccnc2c1NC(=O)c1cccnc1N2C1CC1`, the Potency result in experiment [1], in [2], in experiment [3], in experiment [4], in [5] and in experiment [8] was “inactive” throughout. The Potency entry in experiment [9], in [10], in experiment [19], in experiment [11], in experiment [14] and in experiment [15] was “inactive” each time. Also, the Potency entry in experiment [17] and in experiment [18] was “inactive” in each case.

For the compound `C/C=C/c1ccc(OCC)c(O)c1`, the Potency result in [1], in [2], in experiment [3], in experiment [4], in [5] and in experiment [8] was “inactive” throughout. The Potency result in [9], in [10], in experiment [19], in experiment [11], in experiment [14] and in experiment [15] was “inactive” in each case. The Potency result in experiment [16], in [17], in experiment [18] and in experiment [20] was “inactive” in each case.

In the case of `CCn1c2ccccc2c2cc(N)ccc21`, the Potency entry in experiment [1], in experiment [2], in experiment [3], in experiment [5], in experiment [7] and in [8] was “inactive” each time. In addition, the Potency entry in [9], in experiment [11], in experiment [14], in [15], in experiment [17] and in experiment [18] was “inactive” each time. In addition, in experiment [20], the Potency result is “inactive”. In addition, the Potency in experiment [4] was 10.8 µM (active) and 15.4 µM (active) and 30.6 µM (active); in experiment [12], 34000 nM (active). Also, the activity change, positive = activation in [13] (at 92.4 µM (top of the series)) is -48% and -30.3% and -32.3%.

The values are drawn from PubChem BioAssay (Tox21).
